Assay results as given in PubChem BioAssay.
Active and inactive are the calls of the source.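 The calls were made as follows, unless noted: active = z-score of at least 1.8 in each of two replicates, scored against plate mean and spread of sample wells; inactive = the rest.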

What was measured:
[1] = sensitizers of A549 cells to miR-34 induction, primary screen, imaging, A549 dox-inducible miR-34, nuclei and caspase counts (AID 1347080;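 active = compounds whose cell count with miR-34 switched on is under 0.7 times the count with it off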; also: test concentration not given here); conditions: A549 miR-34 inducible, Hoechst nuclei count, 48 h
[2] = viability rescue of complex I mutant cybrids, primary screen, cell-based, galactose medium, ATP luminescence (AID 1645843); conditions: complex I mutant cybrid cells, 72 h, stronger effect = higher value;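 also: positive z means more ATP and so rescue of galactose-driven cybrid death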
[3] = stronger effect = lower value, cell number ratio, induced over uninduced
[4] = measured here: relative caspase fold change +Dox/-Dox
[5] = measured here: total cells with miR-34 induction, stronger effect = lower value
[6] = measured here: total cells without miR-34 induction

Row | Structure (SMILES) | fold change [1, 3] | fold change [1, 4] | cell count [1, 5] | cell count [1, 6] | z-score [2]
1 | CC1CCC2C(C)C(OC(=O)CCC(=O)O)OC3O[C@@]4(C)CCC1[C@]32OO4 (stereo not given in full) | 0.992 (inactive) | 1.91 | 6760 | 6810 | -1.79 (inactive)
2 | CC(C)CC(NC(=O)C(O)C(N)Cc1ccccc1)C(=O)O (stereo not given) | 0.913 (inactive) | 1.61 | 8460 | 9270 | 0.29 (inactive)
3 | COc1cc(C=Cc2ccc(O)cc2)cc(OC)c1 | 0.943 (inactive) | 1.26 | 6760 | 7170 | -1.52 (inactive)
4 | Nc1nc(Cl)nc2c1ncn2C1OC(CO)C(O)C1O (stereo not given) | 1.26 (inactive) | 0.688 | 2120 | 1680 | -0.02 (inactive)
5 | CN1CC(=O)N/C1=N\C(=O)Nc1cccc(Cl)c1 | 1.1 (inactive) | 0.699 | 10900 | 9930 | 0.545 (inactive)
6 | C#C[C@]1(O)CCC2C3CCC4=CC(=O)CCC4C3CC[C@@]21CC (stereo not given in full) | 0.905 (inactive) | 1.25 | 8490 | 9390 | 0.65 (inactive)
7 | CN1C(=O)CCC1c1cccnc1 (stereo not given) | 0.988 (inactive) | 2.52 | 9830 | 9950 | 0.965 (inactive)
8 | CCC(C)C(=O)OC1CCC=C2C=CC(C)C(CCC3CC(O)CC(=O)O3)C21 (stereo not given) | 0.968 (inactive) | 0.887 | 1480 | 1530 | -0.74 (inactive)
9 | O=C1C2CCCCC2C(=O)N1CCCCN1CCN(c2nsc3ccccc23)CC1 (stereo not given) | 0.926 (inactive) | 1.74 | 7810 | 8440 | -1.79 (inactive)
10 | O=C(OC1C(Oc2ccccc2COC(=O)C2(O)C=CCCC2=O)OC(CO)C(O)C1O)c1ccccc1 (stereo not given) | 0.897 (inactive) | 1.99 | 1640 | 1830 | -1.2 (inactive)
11 | CC1CC2C3CCC4=CC(=O)C=C[C@]4(C)[C@@]3(F)C(O)C[C@]2(C)C1C(=O)CO (stereo not given in full) | 0.805 (inactive) | 1.08 | 6880 | 8550 | 1.76 (inactive)
